Reference: ChEMBL document CHEMBL4513216, “Probing the Open Global Health Chemical Diversity Library for Multistage-Active Starting Points for Next-Generation Antimalarials” (ACS Infect Dis, 2020)
The campaign covered roughly 69,000 compounds. About 8,600 (12%) showed an effect of 50% or more. The sample holds strong results, similar compounds and a random draw of the others, so the mix is not that of the screen.

System: Plasmodium berghei
Assay: Screen against P. berghei liver stage (PbLuc), transformed with Luciferase, at 10uM
Type: functional, HepG2
Settings: tested at 10 uM

Compound | INHIBITION
Cc1nc2ncc3c(=O)n(C)ccc3n2n1 | 0.647%
O=C(NCc1cccnc1)[C@@H]1CC[C@@H]2[C@@H](CCN2c2ncc(F)cn2)O1 | 73%
O=C(CC1[C@H]2CN(C(=O)Cc3ccccn3)C[C@@H]12)Nc1cccnc1 (stereo partly drawn) | 39.4%
NS(=O)(=O)CCCNC(=O)c1cnc(-c2ccsc2)s1 | 41.4%
COc1cc(N2CCCC3(CCN(c4cccnc4)C3=O)C2)ncn1 (stereo not drawn) | 84.7%
Fc1cnc(N2CCO[C@H]3CN(CC4CCOC4)C[C@H]32)nc1 (stereo partly drawn) | 43.1%
COc1ccc(C(C)N(C)Cc2c(C(C)(C)C)[nH]c3ncccc23)cc1 (stereo not drawn) | -19%
O=S(=O)(NCc1ccnc(-n2ccnc2)c1)c1cncc(F)c1 | 2.93%
Cc1nc2c(c(NCc3nc4ccccc4s3)n1)CCNCC2 | 75.8%
COc1ccc(C(=O)O)cc1-c1cccc2c1CCNC2 | 21.2%
COc1ccc(CNC(=O)NC2CCN(C)CC2)c(C(F)(F)F)c1 | 33.8%
Cc1noc(CN2CCCC(Cn3nc(C)nc3C)C2)n1 (stereo not drawn) | 27.8%
Cc1nc(C)n(CC2CCCN(Cc3cccc4c3OCCO4)C2)n1 (stereo not drawn) | 38.8%
Cn1ccnc1CN1CCCN(C(=O)c2ccc3cc[nH]c3c2)CC1 | 55.2%
CN(Cc1ccccc1)CC(O)Cn1cnc2ccccc2c1=O (stereo not drawn) | 2.26%
O=C(c1cccnc1)N1CCCC2(COCCN(c3ccccc3)C2)C1 (stereo not drawn) | 29.7%
COC(=O)c1cccn1C1CCN(C(=O)c2c(C)noc2C)CC1 | 36.1%
CC(C)Cc1cc(C(=O)NCC2CCCN(Cc3ccco3)C2)on1 (stereo not drawn) | -63.8%
CCC(C)NC(=O)Nc1cccc(OC)c1 (stereo not drawn) | -32%
Cc1nc(C2CN(C)CCO2)cc(N2CCC(C(N)=O)CC2)n1 (stereo not drawn) | -20.2%
CCCc1ncc(C(=O)c2ccc(OC)cc2)n1C | 0.29%
CNC(=O)c1cn2cc(-c3cccc(Cl)c3)n(CC=C(C)C)c(=O)c2n1 | 76.7%
CC(NC(=O)CCn1cccn1)c1ccc(-n2ccnn2)cc1 (stereo not drawn) | 10%

Compound | INHIBITION
CCn1ncc(CN2CCC(O)(Cn3ccc4ncccc43)CC2)c1C | 19.6%
Cn1cccc1C(=O)N1CCC2(CC1)COC(COc1ccccn1)C2 (stereo not drawn) | -8.19%
CN(C)c1ncccc1CNC(=O)N1CCCC1c1ccsc1 (stereo not drawn) | -0.847%
Cc1cc(C(N)=O)ccc1NC(=O)c1nc(N2CCCC2)ncc1Cl | 20.1%
O=C(Cn1cc(Cl)cn1)N1CCCC(c2cc3ccccc3cn2)C1 (stereo not drawn) | 24.4%
CN1C[C@H](NC(=O)c2cscn2)[C@@H]2OCCC[C@@H]21 | 35.8%
Cc1cnc(N2CCC3(CC2)CC3CNC(=O)N(C)C)nc1 (stereo not drawn) | 7.24%
O=C1[C@H]2CN(Cc3ccco3)C[C@H]2CN1c1ccsc1 | 31.1%
O=C(Cn1c(=O)n(Cc2ccco2)c2ncccc21)Nc1ccccn1 | 45.5%
CCCC(C)CS(=O)(=O)NCc1cccnc1N(C)C (stereo not drawn) | -33.9%
Cc1cc(NCCCc2c(C)noc2C)nc(N)n1 | 35%
c1cnc(N2C[C@H]3CCN(CC4CC4)C[C@H]3C2)cn1 | 58.4%
CCn1c(C)nnc1CN(C)C1CCN(CC2CCC2)C1 (stereo not drawn) | -4.16%
O=C1NCCCC12CCN(Cc1ccc(SC3CCCCC3)o1)C2 (stereo not drawn) | 72.3%
CCc1nc(C)sc1CN1CC[C@@](O)(C2CC2)[C@H](C)C1 | 29.7%
COCCCN1Cc2cccc(NC(=O)c3ccccc3Cl)c2C1 | 50%
CCN(Cc1ccoc1)C(=O)c1cc(C)c(C)c(S(N)(=O)=O)c1 | -5.94%
COCCN1CCN(Cc2cnc(C3(C)CCCCO3)nc2)CC1 (stereo not drawn) | 3.25%
CC(C)Oc1cc(N2CCN(Cc3ccsc3)C(CCO)C2)nc(N)n1 (stereo not drawn) | 49.4%
CCN1CCOCC2(CCCN(C(=O)c3ccccc3F)C2)C1 (stereo not drawn) | -60.3%
Cc1ccccc1C(=O)CN1C(=O)c2ccccc2CS1(=O)=O | 10.1%
CN(C)CCN(C)C(=O)c1ccccc1-n1cc(CN(C)C)cn1 | 1.5%
CN(C)CC1CN(Cc2coc(-c3ccccc3Cl)n2)CCO1 (stereo not drawn) | 25.3%

Compound | INHIBITION
Cc1occc1C(=O)N1Cc2nccn2CC(CN2CCOCC2)C1 (stereo not drawn) | 5.89%
Cc1ccc(OCC2CCCN(CC3CCOCC3)C2)cc1 (stereo not drawn) | 51.1%
NC1CCC(Nc2nccc(CCC(F)(F)F)n2)CC1 (stereo not drawn) | 75.6%
O=C(c1cc(C2CCCCN2CCO)n[nH]1)N1CCOCC1 (stereo not drawn) | -0.902%
Cc1nccc(N2CCCC(C)(c3[nH]ncc3C(N)=O)C2)n1 (stereo not drawn) | -7.66%
CCOC(=O)[C@]12CCCN(Cc3nccs3)C[C@H]1CN(C(C)C)C2 | 76.4%
CCc1c(C)nc(C)nc1N1CCC(NCCSc2nnnn2C)CC1 | 36.2%
Cc1nn(C)c2c(NCCn3cccn3)ncnc12 | -37.2%
O=C(c1cscn1)N1CCn2cnc(COCC3CC3)c2C1 | -6.23%
O=C(c1cccc(-c2ccc(F)cc2)c1)N1CCC2(CC1)[C@H](O)C[C@@H]2O | -8.47%
COc1cc(CN[C@@H]2COC[C@H]2Cc2cc(C)no2)cc(OC)c1 | 40%
Cc1ccnn1CCNC(=O)c1cnc(N(C)C)nc1 | -43.452%
CC(=O)NCC1CCN(C(=O)c2c[nH]c3cc(Cl)ccc23)CC1 | 35.3%
COc1ccc(CCNC(=O)N2CCCC(c3nncn3C)C2)cc1 (stereo not drawn) | -12.1%
CCS(=O)(=O)N1CCC(n2nc(-c3cc(C)oc3C)ccc2=O)CC1 | 21.1%
COC1C[C@@H]2CN(C(=O)Cc3ccc(C)s3)C[C@@H]2C1 (stereo partly drawn) | -34.45%
CC(C)(O)C1CCN(C(=O)Nc2nc(-c3ccccc3)ns2)CC1 | 58.9%
O=C(Cc1ccccn1)N1CCC(O)(Cn2ccc3ccncc32)CC1 | -21.4%
CNC(=O)c1c(C)cccc1NCC(=O)Nc1cc(C)nn1C | 19.1%
Cn1cncc1CNC1CC2(CCN(S(C)(=O)=O)CC2)c2ccccc21 (stereo not drawn) | 23.1%
CN(C)CCOCc1cncc2c1CCN(C1CCOCC1)C2 | 12.6%
CS(=O)(=O)N1CCc2c(nnn2CC2CC2)C1COCC1CC1 (stereo not drawn) | 58.5%
